# Data as given in ChEMBL document CHEMBL1157539, “Thousands of chemical starting points for antimalarial lead identification” (Nature, 2010).
# Assays:
# Type in all cases: functional
# Plasmodium falciparum [1] = test: GSK_TCMDC: Inhibition of Plasmodium falciparum 3D7 in whole red blood cells, using parasite LDH activity as an index of growth. Test compounds present at 2uM
# Plasmodium falciparum [2] = test: GSK_TCMDC: Inhibition of Plasmodium falciparum Dd2 in whole red blood cells, using parasite LDH activity as an index of growth. Test compounds present at 2uM
# HepG2 = test: GSK_TCMDC: Percent inhibition of human HepG2 cell line. Test compounds present at 10uM.
Compound,Inhibition (Plasmodium falciparum [1]),Inhibition (Plasmodium falciparum [2]),Inhibition (HepG2)
NC(=O)c1sc(-n2cnc3ccccc32)cc1OCc1ccccc1[N+](=O)[O-],99%,46%,10%
CCCC/C=C(\Cl)c1ccc(O)c2c1C[C@H]1C[C@H]3[C@H](N(C)C)C(O)=C(C(N)=O)C(=O)[C@@]3(O)C(O)=C1C2=O.Cl,90%,98%,16%
CC(O)C1CCCCN1C(=O)c1ccc(-c2cccc(-c3nc4cc(F)ccc4[nH]3)c2)cc1 (stereo not given),100%,97%,30%
O=C(NC1CCN(Cc2ccccc2)CC1)c1cc(-c2cccnc2)nc2ccc(Cl)cc12,97%,26%,0%
O=C(NC1CC1)c1ccc(N2CCC(Cc3ccccc3)CC2)nc1.O=C(O)C(F)(F)F,95%,92%,13%
COc1ccc(CNCc2ccc(F)cc2)cc1-c1ccc(S(=O)(=O)NCCN2CCCC2)s1.O=C(O)C(F)(F)F,100%,65%,61%
Cc1cc(N2CCCC2)nc(Nc2ccc(NC(=O)C(C)(C)C)cc2)n1,95%,15%,24%
O=C1OC2(CN1CC1CCN(Cc3ccc(O)c(Cl)c3)CC1)c1ccccc1-c1ccccc12,97%,96%,32%
CCCCCN(C(=O)Nc1cc(C(F)(F)F)cc(C(F)(F)F)c1)C(C)c1nc2ccccc2c(=O)n1CC (stereo not given),100%,100%,0%
Cc1cc(NCCC(=O)Nc2ccccc2)nc(NCCc2cccs2)n1.O=C(O)C(F)(F)F,99%,20%,26%
